The results in this text go back to PubChem BioAssay (EPA / NIEHS).

More than one record can exist for a structure, and the calls need not agree. Activity calls are given as the source filed them. Rule for the calls: active = hit-call score of the fitted dose curve at least 0.9, where 1 is the maximum; inactive = score below 0.9.

One may read the AC50 as the concentration giving half of the maximal activity seen.

Test [1] can be described thus: ATG_M_32_CIS: Attagene CIS-FACTORIAL HepG2 Assay for M32 Transcription Factor (Internal Marker) (AID 2282949).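 Note: background control marker of the multiplexed CIS panel rather than a real target.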 As to conditions: HepG2 Attagene cis-factorial M32 reporter, mRNA; actives raise or lower the signal. In short, it runs like this:
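HepG2 transfectants (cis-regulated reporter transcription units) dosed 24 h. Reporter mRNA by RT-PCR plus CE, analysed as gain or loss relative to DMSO.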

Test [2] is described as follows: ATG_M_06_CIS: Attagene CIS-FACTORIAL HepG2 Assay for M06 Transcription Factor (Internal Marker) (AID 2282950). To be noted: HepG2 Attagene CIS-FACTORIAL M06 internal marker reporter; actives raise or lower the signal. Summed up:
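Fluorescence-labelled RT-PCR products from cis-promoter reporter units, cut with HpaI and resolved by capillary electrophoresis, give the signal. Cells are human HepG2, dosed for 24 h. Serves as background control, fitted relative to DMSO.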

The target in test [3] is Hypoxia-inducible factor 1-alpha (Homo sapiens) (UniProt Q16665). The test is described as follows: ATG_HIF1a_CIS: Attagene CIS-FACTORIAL HepG2 Assay for human Hypoxia Inducible Factor 1 (HIF1A) (AID 2282951). To be noted: HepG2 Attagene cis-factorial HIF1a reporter transcription; actives raise or lower the signal. In short, it runs like this:
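Measures endogenous transcription-factor activity through cis-regulated reporter mRNA in HepG2. Cells dosed 24 h; transcripts quantified by RT-PCR with 6-FAM-labelled products separated by capillary electrophoresis; DMSO serves as negative control.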

The target in test [4] is Hepatocyte nuclear factor 6 (Homo sapiens) (UniProt Q9UBC0). The test is described as follows: ATG_HNF6_CIS: Attagene CIS-FACTORIAL HepG2 Assay for human Hepatocyte Nuclear Factor 6 (HNF6) (AID 2282952). To be noted: HepG2 Attagene cis-factorial HNF6 reporter transcription; actives raise or lower the signal. In short, it runs like this:
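Readout: fluorescent reporter-transcript fragments resolved by capillary electrophoresis after RT-PCR, reflecting endogenous factor activity in transfected HepG2. Exposure 24 h. Gain or loss of signal fitted bidirectionally against DMSO.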

For test [5], the target named is Heat shock factor protein 1 (Homo sapiens) (UniProt Q00613). The test is described as follows: ATG_HSE_CIS: Attagene CIS-FACTORIAL HepG2 Assay for human Heat Shock Transcription Factor 1 (HSE) (AID 2282953). To be noted: HepG2 HSE cis-reporter, Attagene RNA transcription; actives raise or lower the signal. Summed up: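 After a 24 h incubation with test chemical, transfected HepG2 cells were harvested for RNA; reporter transcripts were measured by RT-PCR and capillary electrophoresis. Values reflect gain or loss of signal relative to DMSO.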

In test [6] the target is Paired box protein Pax-6 (Homo sapiens) (UniProt P26367). The test is described as follows: ATG_Pax6_CIS: Attagene CIS-FACTORIAL HepG2 Assay for human Paired Box 6 (PAX6) (AID 2282956). As to conditions: HepG2 CIS-FACTORIAL PAX6 reporter transcription, RNA readout; actives raise or lower the signal. Summed up:
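Readout: reporter transcript fluorescence after RT-PCR and capillary electrophoresis. Cells: HepG2, transiently transfected with cis-regulated MRTUs. Exposure 24 h. Gain or loss of signal fitted bidirectionally relative to DMSO.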

A short description of test [7]: ATG_PXRE_CIS: Attagene CIS-FACTORIAL HepG2 Assay for human Pregnane X Receptor Element (PXRE) (AID 2282957). To be noted: HepG2 Attagene CIS-FACTORIAL PXRE reporter, mRNA; actives raise or lower the signal. In short, it runs like this: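 Read-out: fluorescence of reporter-specific RT-PCR products resolved by capillary electrophoresis, fitted bidirectionally relative to DMSO. Human HepG2 liver cells carried transfected cis-promoter reporter units and were exposed to chemicals for 24 h.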

A short description of test [8]: ATG_PPRE_CIS: Attagene CIS-FACTORIAL HepG2 Assay for human Peroxisome Proliferator-activated Response Element (PPRE) (AID 2282958). To be noted: HepG2 PPRE cis-element reporter, Attagene transcription factor profiling; actives raise or lower the signal. Summed up:
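Cells are first transfected transiently with the multiplexed reporter library, then dosed for 24 h. Total RNA is reverse-transcribed, amplified, fluorescently end-labeled and HpaI-cut before capillary electrophoresis; activity is fitted bidirectionally against DMSO controls.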

Test [9] is described as follows: ATG_PBREM_CIS: Attagene CIS-FACTORIAL HepG2 Assay for human Phenobarbital-responsive Enhancer Module (PBREM) (AID 2282955). As to conditions: HepG2 PBREM cis-reporter, Attagene multiplexed transcription; actives raise or lower the signal. In short, it runs like this:
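Fluorescence of labelled reporter cDNA fragments, resolved by capillary electrophoresis, gives mRNA induction in transfected HepG2 cells treated for 24 h; DMSO serves as negative control and baseline.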

Test [10] in a line: ATG_MRE_CIS: Attagene CIS-FACTORIAL HepG2 Assay for human Metal Responsive Element (MRE) (AID 2282954). As to conditions: HepG2 MRE cis-reporter transcription, Attagene multiplex; actives raise or lower the signal. Summed up: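 Measured here is mRNA induction from an MRE cis-element reporter in HepG2 after 24 h, quantified by fluorescence of labelled RT-PCR products on capillary electrophoresis; gain- and loss-of-signal fits use DMSO as baseline.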

Paired box protein Pax-6 (Homo sapiens), sequence (P26367 whole entry, looked up): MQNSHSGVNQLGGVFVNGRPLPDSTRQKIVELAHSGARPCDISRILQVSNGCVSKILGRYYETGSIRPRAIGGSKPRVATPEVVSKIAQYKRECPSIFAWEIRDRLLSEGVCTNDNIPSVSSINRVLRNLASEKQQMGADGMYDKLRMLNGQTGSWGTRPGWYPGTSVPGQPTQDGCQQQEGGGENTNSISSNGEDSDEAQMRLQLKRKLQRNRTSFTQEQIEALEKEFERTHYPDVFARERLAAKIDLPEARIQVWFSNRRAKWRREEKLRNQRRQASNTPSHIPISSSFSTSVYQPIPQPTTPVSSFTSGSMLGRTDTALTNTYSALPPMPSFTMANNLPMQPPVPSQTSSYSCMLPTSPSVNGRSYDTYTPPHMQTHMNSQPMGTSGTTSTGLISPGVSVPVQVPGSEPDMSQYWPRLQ
Heat shock factor protein 1 (Homo sapiens), sequence (Q00613 whole entry, looked up): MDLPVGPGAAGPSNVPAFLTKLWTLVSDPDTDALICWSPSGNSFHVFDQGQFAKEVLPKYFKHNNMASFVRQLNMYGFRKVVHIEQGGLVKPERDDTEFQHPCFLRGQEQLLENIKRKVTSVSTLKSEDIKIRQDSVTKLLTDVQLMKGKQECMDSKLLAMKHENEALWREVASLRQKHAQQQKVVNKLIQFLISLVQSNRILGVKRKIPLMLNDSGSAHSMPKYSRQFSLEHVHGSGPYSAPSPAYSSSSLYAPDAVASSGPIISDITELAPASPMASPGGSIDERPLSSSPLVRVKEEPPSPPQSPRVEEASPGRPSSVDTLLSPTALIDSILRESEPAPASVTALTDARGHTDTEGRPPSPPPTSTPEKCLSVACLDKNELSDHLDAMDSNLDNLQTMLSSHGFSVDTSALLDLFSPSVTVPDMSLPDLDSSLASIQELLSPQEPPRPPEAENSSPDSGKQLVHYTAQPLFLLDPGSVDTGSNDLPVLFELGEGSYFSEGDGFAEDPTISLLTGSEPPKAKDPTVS
Hepatocyte nuclear factor 6 (Homo sapiens), sequence (Q9UBC0 whole entry, looked up, the tested form may be a part): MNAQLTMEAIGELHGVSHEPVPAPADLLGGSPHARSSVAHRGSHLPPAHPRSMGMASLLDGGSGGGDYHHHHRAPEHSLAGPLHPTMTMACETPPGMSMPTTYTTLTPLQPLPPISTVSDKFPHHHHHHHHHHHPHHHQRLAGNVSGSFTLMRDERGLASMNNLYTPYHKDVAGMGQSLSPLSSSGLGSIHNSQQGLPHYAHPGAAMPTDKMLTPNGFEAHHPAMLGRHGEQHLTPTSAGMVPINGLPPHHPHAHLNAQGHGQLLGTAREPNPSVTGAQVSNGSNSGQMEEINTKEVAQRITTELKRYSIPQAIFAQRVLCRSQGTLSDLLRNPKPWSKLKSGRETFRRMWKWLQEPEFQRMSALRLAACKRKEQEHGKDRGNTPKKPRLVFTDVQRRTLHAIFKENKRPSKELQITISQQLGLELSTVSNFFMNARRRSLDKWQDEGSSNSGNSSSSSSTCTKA
Hypoxia-inducible factor 1-alpha (Homo sapiens), sequence (Q16665 whole entry, looked up): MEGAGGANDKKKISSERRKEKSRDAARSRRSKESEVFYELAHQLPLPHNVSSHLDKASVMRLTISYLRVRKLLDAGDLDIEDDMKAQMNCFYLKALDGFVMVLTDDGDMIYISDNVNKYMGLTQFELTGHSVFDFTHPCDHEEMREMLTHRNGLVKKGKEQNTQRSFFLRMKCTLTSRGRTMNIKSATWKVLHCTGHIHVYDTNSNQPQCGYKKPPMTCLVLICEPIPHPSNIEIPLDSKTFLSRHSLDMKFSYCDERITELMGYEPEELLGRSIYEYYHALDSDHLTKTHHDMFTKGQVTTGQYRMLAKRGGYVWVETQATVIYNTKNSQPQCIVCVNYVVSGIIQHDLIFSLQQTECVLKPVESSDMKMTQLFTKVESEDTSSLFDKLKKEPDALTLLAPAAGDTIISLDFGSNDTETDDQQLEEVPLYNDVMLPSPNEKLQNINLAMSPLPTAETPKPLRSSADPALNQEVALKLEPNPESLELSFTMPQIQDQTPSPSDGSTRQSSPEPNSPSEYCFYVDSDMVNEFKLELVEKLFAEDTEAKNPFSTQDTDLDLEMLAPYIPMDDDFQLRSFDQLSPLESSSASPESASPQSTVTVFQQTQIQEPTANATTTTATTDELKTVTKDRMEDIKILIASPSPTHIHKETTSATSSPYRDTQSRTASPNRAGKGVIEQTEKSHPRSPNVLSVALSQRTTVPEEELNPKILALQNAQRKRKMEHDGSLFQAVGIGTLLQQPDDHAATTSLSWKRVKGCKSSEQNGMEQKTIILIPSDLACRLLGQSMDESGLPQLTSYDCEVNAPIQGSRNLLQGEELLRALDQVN

In the case of `Nc1nc(=S)[nH][nH]1`, the call in test [1], in test [2], in test [3], in [4], in test [5] and in [6] was inactive. In addition, the molecule was called inactive in test [7] and in [8].
As for `ClCCCCl`, the molecule was classed as inactive in test [1], in test [2], in test [3], in test [4], in test [5] and in test [9]. Moreover, the result in [6], in [7] and in test [8] was inactive.
On to `COCCl`, for which the outcome in test [1], in test [2], in [3], in test [4], in test [10] and in test [9] was inactive. Besides, the molecule was called inactive in [6], in [7] and in [8].
As for `CCCCN(CCCC)C(=S)S`, the result in test [1] and in [2] was inactive. In addition, the AC50 in test [3] is 100 µM (active); in test [4] it was 100 µM (active); in [5] it was 47.9 µM (active); in [6], 100 µM (active); in [7], 25.1 µM (active).
As for `N#Cc1ccncc1`, the result in test [1], in [2], in test [3], in test [4], in [5] and in test [10] was inactive. In addition, the molecule was called inactive in test [6] and in [8].
On to `Cc1cc(SCc2sc(-c3ccc(C(F)(F)F)c(F)c3)nc2C)ccc1OCC(=O)O`, for which the outcome in [1], in test [2], in [4] and in [9] was inactive. In addition, the AC50 is 17.2 µM (active) in [3], 24.5 µM (active) in [10], 33.4 µM (active) in test [6] and 1.32 µM (active) in test [7].
Turning to `CCOC(=O)OC1=C(c2cc(C)ccc2C)C(=O)NC12CCC(OC)CC2` (stereo not drawn), the call in [1], in [2], in test [3], in test [4], in [5] and in test [9] was inactive. In addition, the molecule was called inactive in [6], in [7] and in [8].
As for `CCOC(=O)C(SP(=S)(OC)OC)c1ccccc1` (stereo not drawn), the molecule was classed as inactive in [1], in test [2], in test [3], in test [4], in test [5] and in test [9]. In addition, in test [6], the outcome was inactive. Besides, the AC50 in test [7] is 1.77 µM (active).
In the case of `CCOC(=O)c1ccccc1S(=O)(=O)NC(=O)Nc1nc(Cl)cc(OC)n1`, the call in [1], in test [2], in test [3], in test [4], in [5] and in test [9] was inactive. Also, the call in test [6] and in test [8] was inactive. Further, the AC50 in test [7] is 5.49 µM (active).
Take `CCC[CH2][Sn]([Cl])([Cl])[CH2]CCC`: the molecule was classed as inactive in test [1], in test [2], in test [4] and in [9]. Further, the AC50 in test [3] was 1.24 µM (active); in [10], 1.24 µM (active); in test [6], 1.46 µM (active); in test [7], 0.865 µM (active); in test [8], 0.0625 µM (active).
In the case of `O=S1(=O)OC(c2cc(Br)c(O)c(Br)c2)(c2cc(Br)c(O)c(Br)c2)c2ccccc21`, the outcome in [1], in test [2], in [3], in [4], in test [10] and in test [9] was inactive. In test [6], the outcome was inactive. Further, the AC50 in [7] was 24.5 µM (active); in [8] it was 57.4 µM (active).
For the molecule `CC(C)CP(=S)(S)CC(C)C`, the result in test [1], in [2], in test [3], in [4], in test [5] and in test [9] was inactive. The outcome in test [6] was inactive. In addition, the AC50 in [7] is 38.6 µM (active).
As to `CCN(N=O)C(N)=O`, the call in test [1], in [2], in [3], in test [4], in test [5] and in test [6] was inactive. For the same molecule, the molecule was called inactive in test [7] and in test [8].
For `O=[N+]([O-])c1ccccc1O`, the call in [1], in [2], in [3], in test [4], in test [5] and in test [9] was inactive. Also, the molecule was called inactive in test [6] and in test [7]. In [7], the AC50 is 26.7 µM (active).
On to `O=S1OC[C@@H]2[C@H](CO1)[C@]1(Cl)C(Cl)=C(Cl)[C@@]2(Cl)C1(Cl)Cl` (stereo partly drawn), for which the molecule was called inactive in test [1], in test [2], in test [3], in test [4], in test [5] and in test [6]. Moreover, the figures for the AC50 in [9] and in test [7] were 26.4 µM (active) and 2.34 µM (active), respectively.
On to `C=CCN=C=S`, for which the call in [1], in test [2], in [3], in [4], in [5] and in test [6] was inactive. Also, the molecule was called inactive in test [7] and in test [8].
For `Clc1ccc(C(Cl)(Cl)Cl)cn1`, the call in test [1], in [2], in test [3], in test [4], in test [5] and in test [6] was inactive. For the same molecule, in test [8], the molecule was called inactive. The AC50 in test [7] was 14.1 µM (active).
Take `N#CCC#N`: the molecule was called inactive in [1], in [2], in test [3], in [4], in test [5] and in test [9]. The outcome in test [6], in [7] and in test [8] was inactive.
`CCCCCCCCCCCCc1cccc(S(=O)(=O)O)c1`: the molecule was called inactive in test [1], in test [2], in [3], in test [4], in test [10] and in [9]. Besides, the result in [6] was inactive. The AC50 in [7] was 17.9 µM (active).
Consider `O=[N+]([O-])c1ccc(Cl)c([N+](=O)[O-])c1`, for which the molecule was classed as inactive in test [1], in test [2], in [3], in test [4], in test [6] and in test [7]. In addition, the result in [8] was inactive. For the same molecule, the AC50 in test [5] is 6.97 µM (active).
Consider `NC(=O)CCl`, for which the molecule was called inactive in [1], in test [2], in test [3], in test [4], in [5] and in test [9]. For the same molecule, the molecule was classed as inactive in test [6] and in [8].
Consider `O=C1C=CC(=O)c2ccccc21`, for which the result in test [1], in test [2], in test [3], in [4], in [5] and in test [9] was inactive. Further, the molecule was classed as inactive in [6] and in test [8].
On to `C[As+](C)(C)CC(=O)[O-]`, for which the call in test [1], in test [2], in test [3], in test [4], in test [10] and in [9] was inactive. In addition, the molecule was called inactive in [6], in [7] and in test [8].
Consider `O=NN1CCCCCCC1`, for which the result in test [1], in [2], in test [3], in test [4], in [10] and in [9] was inactive. Moreover, the call in [6] was inactive. Moreover, the AC50 in test [7] is 47.4 µM (active).
On to `C1CCC(C2CCCCC2)CC1`, for which the molecule was called inactive in test [1], in [2], in [3], in test [4], in [10] and in [9]. For the same molecule, the result in [6], in test [7] and in test [8] was inactive.
Take `CC(C)[N+](=O)[O-]`: the molecule was called inactive in test [1], in [2], in test [3], in test [4], in test [5] and in test [9]. Also, the molecule was classed as inactive in [6], in test [7] and in test [8].
